{
  "source": "PubChem BioAssay (NCATS)",
  "note": "Inconclusive results are not listed. Activity calls are given as the source filed them. Calls follow the shape of the dose curve; as a rule, active = well fitted inhibition curve with a large enough effect; inconclusive = small, poorly fitted or top-dose-only effect; inactive = flat fitted curve, though single readings scatter. Where a SMILES comes first, the peptide text is derived from it. Bridges are numbered along the chain shown (N, C = ends). [ ]: non-standard residue; d: D form. Orn = NCCC[C@H](N)C(=O)O; Mpa = O=C(O)CCS",
  "data": [
    {"target": "Luciferin 4-monooxygenase (Photinus pyralis) (UniProt P08659)", "sequence (P08659 whole entry, looked up)": "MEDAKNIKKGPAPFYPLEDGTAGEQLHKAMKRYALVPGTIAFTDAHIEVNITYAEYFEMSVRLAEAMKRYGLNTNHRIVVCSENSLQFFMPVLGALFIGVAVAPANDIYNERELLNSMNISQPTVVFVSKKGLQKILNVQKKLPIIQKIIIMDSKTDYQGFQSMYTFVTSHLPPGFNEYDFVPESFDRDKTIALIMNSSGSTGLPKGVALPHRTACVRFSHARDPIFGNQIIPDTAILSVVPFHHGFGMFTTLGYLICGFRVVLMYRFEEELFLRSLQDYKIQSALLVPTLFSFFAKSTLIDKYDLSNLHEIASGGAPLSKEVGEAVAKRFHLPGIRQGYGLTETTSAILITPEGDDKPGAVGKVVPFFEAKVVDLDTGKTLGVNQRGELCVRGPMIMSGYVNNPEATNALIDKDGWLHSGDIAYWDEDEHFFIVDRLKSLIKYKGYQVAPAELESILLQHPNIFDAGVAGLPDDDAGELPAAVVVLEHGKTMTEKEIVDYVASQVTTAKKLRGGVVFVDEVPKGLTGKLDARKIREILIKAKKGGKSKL", "test": "Biochemical firefly luciferase enzyme assay for NPC (AID 624030);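 also: purified P. pyralis luciferase at 10 nM with luciferin and ATP substrate; 0% = DMSO and -100% = full luciferase inhibition by PTC124 control; nearly all actives have a fitted effect of over 70% in size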", "conditions": "purified P. pyralis luciferase, luminescence, 5 min; series mostly up to 58.6 µM; activity change, negative = inhibition: at the top concentration", "procedure,_shortened": "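Counter-screen for direct inhibition of the luciferase enzyme by approved-drug library compounds, run at 10 nM enzyme in 50 mM Tris acetate (final). Luminescence was read within 5 min of enzyme-buffer addition and normalized to PTC124 versus DMSO (0%).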", "values": [
      {"smiles": "O=P(O)(O)OC(Cn1cncn1)(Cn1cncn1)c1ccc(F)cc1F", "activity change, negative = inhibition": "-3.91% (inactive)"},
      {"smiles": "O=C1C(c2[nH]c3ccc(S(=O)(=O)O)cc3c2O)=Nc2ccc(S(=O)(=O)O)cc21", "Potency": "inactive"},
      {"smiles": "CCOC(=O)Nc1ccc2c(c1)N(C(=O)CN(C)C)c1ccccc1CC2", "activity change, negative = inhibition": "-4.43% [at 123 µM] (inactive)"},
      {"smiles": "COc1cc2[nH]c(C)c(CCN3CCN(c4ccccc4)CC3)c2cc1OC", "activity change, negative = inhibition": "-0.437% (inactive)"},
      {"smiles": "OC(CN1CCCCC1)c1cc(-c2ccccc2)on1", "note": "(configuration not stated)", "activity change, negative = inhibition": "-8.42% (inactive)"},
      {"smiles": "CCCCCCCCCCCCCCCC(=O)OC[C@@H](COP(=O)([O-])OCC[N+](C)(C)C)OC(=O)CCCCCCCCCCCCCCC", "activity change, negative = inhibition": "-0.9% (inactive)"},
      {"smiles": "CCCCCC(O)/C=C/C=O", "note": "(configuration not stated)", "activity change, negative = inhibition": "-1.6% (inactive)"},
      {"smiles": "O=C(O)c1cccc(/C=C2/C[C@@H]3[C@@H](/C=C/[C@@H](O)C4CCCCC4)[C@H](O)C[C@@H]3O2)c1", "activity change, negative = inhibition": "-3.56% (inactive)"},
      {"smiles": "CCOc1ccc(C[C@H]2NC(=O)CCSSC[C@@H](C(=O)N3CCC[C@H]3C(=O)N[C@@H](CCCN)C(=O)NCC(N)=O)NC(=O)[C@H](CC(N)=O)NC(=O)[C@H]([C@@H](C)O)NC(=O)[C@H]([C@@H](C)CC)NC2=O)cc1", "note": "([Mpa][dY](Et)ITNCP[Orn]G-NH2; disulfide 1-6)", "activity change, negative = inhibition": "-1.09% (inactive)"},
      {"smiles": "CN(C)CCOc1ccccc1Cc1ccccc1", "note": "(tested in a mixture with another compound)", "activity change, negative = inhibition": "-3.53% (inactive)"},
      {"smiles": "O=S(=O)(O)Oc1ccc(C(c2ccc(OS(=O)(=O)O)cc2)c2ccccn2)cc1", "activity change, negative = inhibition": "-15.5% (inactive)"},
      {"smiles": "O=[N+]([O-])c1ccc(Oc2ccc(N=C=S)cc2)cc1", "activity change, negative = inhibition": "-9.39% (inactive)"}
    ]}
  ]
}
